Test results published in PubChem BioAssay AID686977 (Southern Research Specialized Biocontainment Screening …, 2013).
The whole screen tested about 9,400 compounds, of which fewer than 10 were called active. Another 5% or so got no clear call; they are omitted. The rule behind the calls is not given here. Not all results are given here. Potency and affinity values are given separately.

Assay: Vibrio cholerae quorum sensing activators, luminescence (AID 686977)
Details: V. cholerae quorum sensing reporter, 6 h, stronger effect = higher value; dose 50, dose unit µM unless noted

SMILES	luminescence
O=C(c1ccccc1)n1ccc(-c2cnc(-c3ccccc3)s2)n1	0 (inactive)
CC1CCc2nn(CC(=O)NCCC3=CCCCC3)cc2C1 (centres undefined)	0 (inactive)
C=CCn1c(SCc2cccc(C#N)c2)nnc1-c1ccccc1O	360 (inactive)
CCCC(c1nnnn1Cc1ccco1)N1CCN(c2cc(Cl)ccc2C)CC1 (centres undefined)	0 (inactive)
CCCCCn1c(SCc2ccncc2)nc2cc(C(=O)NCc3ccco3)ccc2c1=O	40 (inactive)
Cc1ccc(-c2nnc3n2N=C(c2ccccc2)CS3)cc1	0 (inactive)
Cc1c(NC(=O)c2cc(CC(C)C)on2)c(=O)n(-c2ccccc2)n1C	0 (inactive)
CCOC(=O)CC1C(=O)NCCN1C(=O)NC1CCCCC1 (centres undefined)	0 (inactive)
CCn1c(SCC(=O)NCc2ccco2)nc2c(c1=O)SC(C)C2 (centres undefined)	0 (inactive)
CCCc1[nH]nc2c1C(C1CCCCC1)C(C#N)=C(N)O2 (centres undefined)	0 (inactive)
CC(C)Cn1c(SC(C)C(=O)Nc2ccc3c(c2)OCCO3)nc2ccccc2c1=O (centres undefined)	40 (inactive)
Cc1cccc(NC(=O)C2CC(=O)n3cnnc3S2)c1 (centres undefined)	40 (inactive)
COCCn1c(SCc2nc3ccccc3c(=O)[nH]2)nnc1-c1ccncc1	40 (inactive)
COc1ccc2ccc(Oc3ncccn3)cc2c1	200 (inactive)
CCOC(=O)N1CCC(Nc2c(N3CCN(c4cc(Cl)ccc4C)CC3)c(=O)c2=O)CC1	0 (inactive)
Cc1nc(-c2cccc(NS(=O)(=O)c3ccccc3)c2)cs1	160 (inactive)
CC1(C)N=C(N)N=C(N)N1c1cccc(C(=O)O)c1	0 (inactive)
CCOC(=O)c1sc(NCc2ccco2)c(-c2nc3ccccc3s2)c1N	0 (inactive)
N#CC1(c2ccccc2)CCCN1C(=O)c1ccccc1Cl (centres undefined)	0 (inactive)
Cn1c(=O)oc2cc(S(=O)(=O)N3CCCc4ccccc43)ccc21	40 (inactive)
CC1CCc2cc(F)ccc2N1C(=O)c1cnc2sccn2c1=O (centres undefined)	0 (inactive)
COc1ccc(-c2nc(CS(=O)CC(=O)N3CCCC3)c(C)o2)cc1 (centres undefined)	0 (inactive)
CC(C)(C)c1nc2ccccc2c2nnc(SCC(=O)Nc3nccs3)n12	80 (inactive)
COc1ccc(NC(=O)CSc2nccn2-c2cccc(OC)c2)cc1	0 (inactive)
Nc1nnnn1/N=C/c1ccccc1C(F)(F)F	40 (inactive)
Cc1c(Cl)cccc1NC(=O)c1cc(-c2ccccc2O)n[nH]1	0 (inactive)
COc1ccc(N/N=C(\C=N\O)C(=O)c2ccc(OC)cc2)cc1	0 (inactive)
CCOC(=O)CSc1ccc(-c2nc3ccccc3[nH]2)cn1	0 (inactive)
Cc1nc(C)c(C(=O)C2=C(O)C(=O)N(CCN3CCOCC3)C2c2ccco2)s1 (centres undefined)	0 (inactive)
